About 6,900 (3.6%) of roughly 190,000 compounds were called active. The list comes from a sample in which actives are over-represented; it also holds similar structures and randomly drawn compounds. A number with no mark means an inactive call. No stated cut-off is given here; in the data, active means inhibition above about 50%; inactive means the rest.
target: Huntingtin (Homo sapiens) (UniProt P42858); assay: mutant huntingtin-calmodulin interaction inhibitors – biochemical, AlphaScreen, primary screen (AID 1671202); conditions: AlphaScreen His-mHTT/GST-CaM binding, luminescence; at 15 µM, active compounds read high;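 further: 0% = both proteins with DMSO and 100% = one protein alone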
Sequence (P42858 whole entry, looked up, stated change not applied): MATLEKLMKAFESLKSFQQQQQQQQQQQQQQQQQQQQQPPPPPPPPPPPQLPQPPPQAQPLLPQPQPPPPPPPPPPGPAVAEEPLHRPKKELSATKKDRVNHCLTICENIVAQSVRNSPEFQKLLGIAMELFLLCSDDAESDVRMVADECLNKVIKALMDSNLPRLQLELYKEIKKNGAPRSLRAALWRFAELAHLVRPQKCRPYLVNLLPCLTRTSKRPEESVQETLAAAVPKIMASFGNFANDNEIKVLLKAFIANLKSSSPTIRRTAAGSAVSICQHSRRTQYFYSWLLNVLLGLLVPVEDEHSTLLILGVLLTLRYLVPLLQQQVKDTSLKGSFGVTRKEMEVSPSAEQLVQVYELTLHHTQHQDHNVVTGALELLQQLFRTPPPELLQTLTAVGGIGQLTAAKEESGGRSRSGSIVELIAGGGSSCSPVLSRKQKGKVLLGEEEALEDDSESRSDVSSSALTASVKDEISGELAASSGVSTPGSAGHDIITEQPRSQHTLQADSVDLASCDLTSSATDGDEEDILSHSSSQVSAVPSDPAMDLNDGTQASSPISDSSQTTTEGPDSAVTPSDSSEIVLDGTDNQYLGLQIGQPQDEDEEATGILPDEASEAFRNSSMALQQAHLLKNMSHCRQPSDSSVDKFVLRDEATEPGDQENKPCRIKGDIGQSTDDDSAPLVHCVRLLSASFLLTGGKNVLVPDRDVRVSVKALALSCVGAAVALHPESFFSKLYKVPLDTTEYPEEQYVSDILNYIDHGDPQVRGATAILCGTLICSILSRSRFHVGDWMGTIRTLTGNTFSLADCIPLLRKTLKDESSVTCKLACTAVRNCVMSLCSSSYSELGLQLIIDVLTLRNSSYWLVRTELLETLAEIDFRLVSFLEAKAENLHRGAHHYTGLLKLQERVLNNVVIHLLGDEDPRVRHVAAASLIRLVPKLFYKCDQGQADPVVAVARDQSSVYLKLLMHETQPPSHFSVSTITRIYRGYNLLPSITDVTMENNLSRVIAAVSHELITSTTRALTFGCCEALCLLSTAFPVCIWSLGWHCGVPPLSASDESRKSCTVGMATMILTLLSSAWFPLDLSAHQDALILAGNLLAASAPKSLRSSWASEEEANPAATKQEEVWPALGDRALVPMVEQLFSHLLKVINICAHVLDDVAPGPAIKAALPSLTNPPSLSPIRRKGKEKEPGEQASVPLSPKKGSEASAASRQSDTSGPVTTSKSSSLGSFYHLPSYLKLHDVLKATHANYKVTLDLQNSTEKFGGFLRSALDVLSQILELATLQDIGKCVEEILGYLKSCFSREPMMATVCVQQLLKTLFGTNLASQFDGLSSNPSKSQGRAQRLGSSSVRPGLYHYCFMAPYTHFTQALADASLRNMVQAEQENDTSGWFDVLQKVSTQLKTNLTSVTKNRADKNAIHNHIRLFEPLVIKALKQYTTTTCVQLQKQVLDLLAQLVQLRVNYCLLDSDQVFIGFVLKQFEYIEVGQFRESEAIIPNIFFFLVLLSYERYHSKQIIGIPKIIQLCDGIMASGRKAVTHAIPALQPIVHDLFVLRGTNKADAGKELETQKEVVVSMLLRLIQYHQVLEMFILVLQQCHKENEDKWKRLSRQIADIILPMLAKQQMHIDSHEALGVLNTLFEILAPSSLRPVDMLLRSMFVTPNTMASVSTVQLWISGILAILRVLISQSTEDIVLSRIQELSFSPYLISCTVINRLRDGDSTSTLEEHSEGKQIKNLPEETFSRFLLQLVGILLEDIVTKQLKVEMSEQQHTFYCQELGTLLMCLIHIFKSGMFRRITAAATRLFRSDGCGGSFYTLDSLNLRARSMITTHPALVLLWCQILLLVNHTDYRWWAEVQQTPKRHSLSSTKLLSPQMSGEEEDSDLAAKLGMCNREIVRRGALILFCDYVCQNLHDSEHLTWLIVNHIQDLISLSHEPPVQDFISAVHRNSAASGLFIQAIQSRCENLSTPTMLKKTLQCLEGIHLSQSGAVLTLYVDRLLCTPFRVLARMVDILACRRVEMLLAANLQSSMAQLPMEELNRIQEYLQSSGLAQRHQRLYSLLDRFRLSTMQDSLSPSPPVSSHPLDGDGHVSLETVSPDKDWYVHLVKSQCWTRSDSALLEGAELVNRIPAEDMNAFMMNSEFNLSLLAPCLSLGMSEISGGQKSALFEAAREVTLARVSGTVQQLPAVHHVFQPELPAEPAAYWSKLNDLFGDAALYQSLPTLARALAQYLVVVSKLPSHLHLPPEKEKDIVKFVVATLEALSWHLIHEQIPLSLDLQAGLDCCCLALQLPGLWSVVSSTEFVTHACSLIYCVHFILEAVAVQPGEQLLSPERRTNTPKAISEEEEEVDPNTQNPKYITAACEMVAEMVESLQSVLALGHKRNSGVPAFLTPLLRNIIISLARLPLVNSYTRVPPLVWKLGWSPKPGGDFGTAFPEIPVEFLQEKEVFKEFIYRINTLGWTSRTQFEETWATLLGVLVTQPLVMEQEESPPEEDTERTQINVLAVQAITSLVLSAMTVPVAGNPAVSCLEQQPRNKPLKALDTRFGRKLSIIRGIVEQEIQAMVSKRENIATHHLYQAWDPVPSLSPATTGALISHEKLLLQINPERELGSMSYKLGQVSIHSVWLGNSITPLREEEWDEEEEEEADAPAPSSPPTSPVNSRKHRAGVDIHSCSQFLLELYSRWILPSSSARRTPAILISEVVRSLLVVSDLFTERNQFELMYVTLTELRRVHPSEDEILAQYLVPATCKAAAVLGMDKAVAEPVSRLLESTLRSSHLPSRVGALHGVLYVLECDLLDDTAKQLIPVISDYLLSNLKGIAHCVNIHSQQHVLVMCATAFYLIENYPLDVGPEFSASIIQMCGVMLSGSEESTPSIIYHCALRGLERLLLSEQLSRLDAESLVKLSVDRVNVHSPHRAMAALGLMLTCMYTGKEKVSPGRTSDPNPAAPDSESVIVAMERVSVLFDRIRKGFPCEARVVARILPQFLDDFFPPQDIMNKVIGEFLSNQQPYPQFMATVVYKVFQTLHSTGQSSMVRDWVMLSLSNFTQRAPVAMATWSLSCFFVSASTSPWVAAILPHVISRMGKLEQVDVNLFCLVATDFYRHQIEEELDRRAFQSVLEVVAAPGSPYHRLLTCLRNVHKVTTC

| SMILES | inhibition |
| --- | --- |
| Cc1ccc(NC(=O)N2CCCC(CC(=O)N3CCN(c4ccccc4F)CC3)C2)cc1 (stereo unspecified) | 8.68% |
| COc1ccc(C(=O)N2CCCC(c3ccnc(Nc4ccccc4)n3)C2)cc1 (stereo unspecified) | 69.4% (active) |
| CCN(Cc1ccccc1)C(=O)c1sc2ccccc2c1Cl | -67.9% |
| CCN1CCCC1CNC(=O)c1ccc(Sc2ccc(C)cc2)c(NC(C)=O)c1 (stereo unspecified) | -3% |
| CN(C)C(=O)CSc1nnc(N)s1 | -4.07% |
| CC(=O)NC(=Nc1nc(C)cc(C)n1)Nc1cccc(C)c1C | 0% |
| COc1ccc(NC(=O)N2CCCC2c2nc(-c3ccc(F)cc3F)no2)cc1F (stereo unspecified) | 5.86% |
| COc1ccc(CC(=O)Nc2c3c(nc4c2CCC4)CCCC3)cc1OC | 2% |
| CN(C)C(CNC(=O)Nc1ccc(Cl)cc1)c1ccco1 (stereo unspecified) | -16% |
| Cc1ccc(N2C(=O)CSC2c2ccccc2[N+](=O)[O-])cc1Cl (stereo unspecified) | 16% |
| N#Cc1ccc(C2=COC3(CCCN(C(=O)c4ccccc4)C3)C2)cc1 (stereo unspecified) | 2.5% |
| COc1ccc(C(=O)Nc2cccc(NC(=O)c3ccc(Cl)cc3Cl)c2)cc1 | 4.1% |
| Cn1nc(COc2ccccc2)c2c1CCN(C(=O)c1ccoc1)C2 | 3.9% |
| COc1cccc(C(=O)N2CCc3c(c(C(=O)NCc4cccc(C)c4)nn3C)C2)c1 | 66.6% (active) |
| COc1ccc(/C=C2/C(=O)N(c3ccccc3)N=C2C)c(OC)c1 | 25% |
| Cc1nc(N)sc1-c1csc(Nc2ccc(O)cc2)n1 | 41.5% |
| Cc1ccc(Nc2nc(-c3ccc(O)cc3O)cs2)nc1 | 100% (active) |
| CCNC(=O)N(C)CC(=O)N1N=C(c2ccc(C)c(C)c2)CC1c1ccc(C)cc1 (stereo unspecified) | 73.4% (active) |
| O=S(=O)(c1cccc(Cl)c1Cl)N1CCN(c2cc(N3CCCC3)ncn2)CC1 | 2.9% |
| Cc1c(C(=O)N2CCN(C)CC2)c(CC(C)C)nn1-c1ccc(Cl)c(Cl)c1 | 94.8% (active) |
| N#Cc1ccc(CSc2ncccn2)cc1 | -1.95% |

| SMILES | inhibition |
| --- | --- |
| O=C(CCCn1c2ccccc2c(=O)c2ccccc21)Nc1ccc(C(F)(F)F)cn1 | 23% |
| CN(C)C(=O)c1cc2c(s1)CCC(C(=O)NCc1ccccc1Cl)C2 (stereo unspecified) | 3.06% |
| N#CC1=C(N)Oc2n[nH]c(C(F)(F)F)c2C1c1cccnc1 (stereo unspecified) | -2% |
| CCOc1ccccc1NC(=O)N1CCC2(CC1)c1cccn1-c1ccc(C)cc1N2CC | 50.5% (active) |
| O=C(c1ccccc1F)N1CCCC(c2ccnc(-c3cccc(F)c3)n2)C1 (stereo unspecified) | 1.2% |
| O=C(Nc1ccc(Cl)cc1)c1ccc2nc3ccccc3nc2c1 | 13.5% |
| C=CCNCCCOc1ccc(Br)cc1C | 0.1% |
| CCS(=O)(=O)N1CCCC(OCc2nc(CCOC)no2)C1 (stereo unspecified) | -8.91% |
| CCOCCCNC(=O)N1CCC2(CC1)Nc1cc(F)ccc1-n1cccc12 | 64.6% (active) |
| Cc1ccc(N2CC(C(=O)Nc3cc(C(F)(F)F)ccc3Cl)CC2=O)cc1C (stereo unspecified) | -1% |
| O=C(Nc1nc2ccccc2s1)c1ccc2c(c1)OCO2 | 17.1% |
| COC(=O)Oc1c([N+](=O)[O-])cc2oc(=O)sc2c1[N+](=O)[O-] | 53% (active) |
| O=[N+]([O-])C(=C1SCCS1)C(=C(Cl)Cl)N1CCCC1 | 62% (active) |
| COc1cccc(C2CC(c3cc(Br)ccc3F)n3nnnc3N2)c1 (stereo unspecified) | 4.06% |
| O=C1c2ccccc2C(=O)c2c(NC(=O)c3c(F)cccc3F)cccc21 | 1% |
| COc1cc(-c2ccc(O)c(O)c2)cc(=O)c2c(C)oc(C)c12 | 49% |
| O=S(=O)(c1cc(Br)ccc1Br)N1CCOCC1 | -4% |
| Cc1cc(OCC(=O)Nc2c(C)cccc2C)ccc1Cl | -6.2% |
| CC(=O)C1=C(C)NC(SCC(=O)c2ccccc2)=C(C#N)C1c1ccc(Br)cc1 (stereo unspecified) | -23.7% |
| CC(C)(C)C(=O)NC(n1cccnc1=O)C(Cl)(Cl)Cl (stereo unspecified) | 2% |
| COc1ccc(NC(=O)C2CC(=O)N(c3ccc4oc(C)nc4c3)C2)cc1 (stereo unspecified) | 2.03% |

| SMILES | inhibition |
| --- | --- |
| Cc1cccc(NS(=O)(=O)c2ccc3nnc(C)n3c2)c1 | 5% |
| Cc1ccc2nc(NCc3ccccc3)c(C=Nc3ccccc3)c(=O)n2c1 | 6% |
| O=C(NCCc1ccc(Cl)cc1)c1cnn2c3c(cnc12)CCCC3 | -0.73% |
| CC1(C)Cc2ccccc2-c2nc(NCCO)n(Cc3ccccc3)c(=O)c21 | 15% |
| O=C(Cc1ccc(F)cc1Cl)N1CCCC1c1cccc(F)c1 (stereo unspecified) | -1.36% |
| O=C(CC(c1ccccc1)c1ccccc1)N1CCN(c2ccccc2F)CC1 | -3.5% |
| COc1ccccc1Nc1cc(C)nc2ccc(Cl)cc12 | 0% |
| O=[N+]([O-])c1ccc2c(c1)C1C=CCC1C(c1cccc(Br)c1)N2 (stereo unspecified) | 72% (active) |
| O=C(NC1CCCCC1)C1CC(c2ccc(F)cc2)=NO1 (stereo unspecified) | -5.78% |
| O=C1CCCC2=C1C(c1cccc(Br)c1)n1nc(-c3ccccc3)nc1N2 (stereo unspecified) | -1.86% |
| O=C(Nc1ccc(N2CCN(Cc3ccc(F)cc3)CC2)nc1)C1CC1 | 5% |
| N=C1S/C(=C\c2cccs2)C(=O)N1c1ccc2c(c1)OCO2 | 2% |
| CCC(CC)C(=O)N1CCc2c(c(-c3nnc(-c4ccccc4Cl)o3)nn2C)C1 | 6.42% |
| Cn1nccc1C(=O)N1CCC(c2nncn2-c2ccccc2)CC1 | -1.38% |
| CC(C)(C)C(=O)NCCC(O)C1CC1 (stereo unspecified) | -4% |
| O=C(CC(C(=O)O)N1CCNCC1)Nc1ccc(OC(F)F)cc1 (stereo unspecified) | -16.1% |
| CC(=O)Nc1ccc(C(=O)N2CCN(c3cccc(Cl)c3)CC2)cc1 | 83.1% (active) |
| CCOc1ccc(C2CC(c3ccc(Cl)cc3)Nc3nnnn32)cc1OC (stereo unspecified) | 38% |
| Cc1ccccc1-n1cnc(C(=O)NCCC(C)C)n1 | -3% |

Reference: PubChem BioAssay AID1671202 (University of Kansas High Throughput Screening Laboratory, 2021)
